TLR4 MyD88 comp = blocks binding of human TLR4 to MyD88. 0.18% of 200,000 active. HeLa CL3-4 TLR4/MyD88 BLA complementation, FRET ratio. AID 861. inhibition, % at 8.4 µM; in the data active = inhibition above about 25%
TLR9-MyD88 block = TLR9-MyD88 interaction inhibition; inhibition, % at 4.98 µM; 0.21% of 340,000 active; AID 504734; Q9NR96+Q99836; CHO BLA complementation TLR9-MyD88, CCF4 FRET ratio;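 active = inhibition above the mean over all tested compounds plus 3 SD, cut at about 21% in these data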
ANO1 block = inhibitors of mouse TMEM16A calcium-activated chloride channel | Q8BHY3 | HEK293 TMEM16A/YFP iodide influx fluorescence, ionomycin | normalized B-score (activity score, 25-100; higher = stronger inhibition) at 10 µM | 1.2% of 310,000 active;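 active = ratio plate-corrected score three or more library SD toward inhibition, starting fluorescence score within five deviations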;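 also: score derived from kinetic fluorescence span divided by baseline fluorescence per well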
Target sequence (Q8BHY3 whole entry, looked up): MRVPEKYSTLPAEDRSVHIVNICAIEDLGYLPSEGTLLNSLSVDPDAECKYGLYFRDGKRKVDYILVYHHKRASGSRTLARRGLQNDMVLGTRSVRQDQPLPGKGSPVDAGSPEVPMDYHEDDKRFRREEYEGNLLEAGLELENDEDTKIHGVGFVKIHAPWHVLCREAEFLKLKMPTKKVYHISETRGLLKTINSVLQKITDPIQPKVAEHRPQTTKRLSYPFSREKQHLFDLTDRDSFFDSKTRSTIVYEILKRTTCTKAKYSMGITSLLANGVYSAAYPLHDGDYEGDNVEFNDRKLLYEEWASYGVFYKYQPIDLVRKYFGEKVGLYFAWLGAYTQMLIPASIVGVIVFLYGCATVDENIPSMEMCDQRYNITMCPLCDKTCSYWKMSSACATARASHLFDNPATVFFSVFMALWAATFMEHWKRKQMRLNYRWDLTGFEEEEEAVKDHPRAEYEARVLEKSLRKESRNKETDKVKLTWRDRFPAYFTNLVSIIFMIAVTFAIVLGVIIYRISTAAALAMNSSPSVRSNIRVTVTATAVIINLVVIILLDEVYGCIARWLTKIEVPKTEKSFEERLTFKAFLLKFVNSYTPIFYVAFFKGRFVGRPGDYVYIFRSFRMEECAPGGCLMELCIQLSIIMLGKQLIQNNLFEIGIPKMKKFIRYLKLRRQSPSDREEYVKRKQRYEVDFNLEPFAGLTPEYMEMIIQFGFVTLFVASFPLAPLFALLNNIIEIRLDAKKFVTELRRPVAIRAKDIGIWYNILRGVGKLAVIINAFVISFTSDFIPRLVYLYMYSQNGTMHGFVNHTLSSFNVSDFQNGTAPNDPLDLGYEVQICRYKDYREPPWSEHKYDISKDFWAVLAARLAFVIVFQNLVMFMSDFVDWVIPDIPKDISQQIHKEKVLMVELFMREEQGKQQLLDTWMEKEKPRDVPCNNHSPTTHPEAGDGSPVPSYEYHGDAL
ANO1 activ = activators or potentiators of mouse TMEM16A chloride channel; Q8BHY3; HEK293 TMEM16A/YFP-H148Q/I152L, iodide quench fluorescence; hits give low values; B-score at 10 µM; 0.3% of 340,000 active;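 active = fluorescence-ratio B-score plate-corrected deviation score at least 3 library SD below zero, with starting fluorescence score within 5 deviations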;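 also: channel opened by trigger with iodide after compound preincubation; score built on the fluorescence ratio of max minus min over baseline; more negative score means more quench and so TMEM16A activation or potentiation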
m5-HT2A agonist = agonists of mouse serotonin 5-HT2A receptor (HTR2A); CHO-K1 mHTR2A beta-arrestin complementation, luminescence; percent of 30 µM serotonin response; P35363; AID 624169; 0.66% of 360,000 active; activation, % at 7.6 µM;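 active = activation above a run cutoff, the mean activation of all tested compounds plus 3 SD, cut at about 14% in these data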
NOD2-RIPK2 inh = NOD2-RIPK2 protein interaction inhibition; CHO BLA complementation NOD2-RIPK2, CCF4 ratio; inhibition, % at 4.98 µM; 0.38% of 360,000 active; in the data active = inhibition above about 21%
Hits are given with their value; n = inactive; x = not tested or not shown. In the library only some 2.4% were active in any assay of this set; here they are far more common.

SMILES | TLR4 MyD88 comp | TLR9-MyD88 block | ANO1 block | ANO1 activ | m5-HT2A agonist | NOD2-RIPK2 inh
COC(=O)C1=C(C(=O)OC)[C@]2([C@H]3CC=CCN[C@@H](Cc4ccccc4)C(=O)N3Cc3ccccc3)C=C[C@H]1O2 | x | n | x | -10 | n | n
COc1ccc2nc(SCCOC(=O)Nc3ccc(Cl)cc3)nc(C)c2c1 | n | n | 25 | n | n | n
CC(C)OC(=O)c1ccc(Cn2nnc3ccccc3c2=O)cc1 | n | n | 100 | n | n | n
Cn1c(=O)c(C#N)c(-c2ccc(F)cc2)c2cc(C(=O)c3cc(Cl)cc(Cl)c3O)cnc21 | x | n | 100 | n | n | n
CCCc1nc2cc(Cl)c([N+](=O)[O-])cc2o1 | n | n | 100 | n | n | n
CCS(=O)(=O)N1CCC(c2nc(-c3ccc(C(F)(F)F)cc3)no2)CC1 | n | n | n | n | n | n
COc1ccc(N(C(=O)Nc2ccc(Cl)cc2)C2=NCCC2)cc1 | n | n | 25 | n | n | n
C[n+]1c(-c2ccccc2)cc2c(=Cc3ccccc3)c3ccccc3n21 | x | n | x | -10 | n | n
CN(CC(=O)Nc1ccccc1Cl)C(=O)COC(=O)c1ccc(Cl)nc1 | x | n | n | n | n | n
CCOC(=O)C1=C(Cc2ccc(F)cc2)C(=O)c2ccccc2C1=O | n | n | n | n | n | 30
Clc1ccc(COc2cccc(CNCc3ccncc3)c2)cc1 | n | n | 100 | n | n | n
Cc1ccc2c(C)c(C(=O)Nc3c(C)n(C)n(-c4ccccc4)c3=O)oc2c1 | n | n | n | -19 | n | n
O=C(c1ccccc1-c1ncc[nH]1)N1CCCC(Nc2ccc(F)cc2)C1 (configuration not stated) | x | n | n | n | n | n
CC/C(=N\NC(=O)c1ccc2c(c1)OCO2)C12CC3CC(CC(C3)C1)C2 | n | n | n | -6.1 | n | n
Cc1ccc(C(=O)N/C(=C\c2ccc(-c3ccc(Br)cc3)o2)C(=O)NCCCN(C)C)cc1 | n | n | n | -8.2 | n | n
COc1ccc(CN(C)C(=O)c2ccc(OCC(=O)Nc3cccc(C(F)(F)F)c3)c(OC)c2)c(OC)c1 | x | n | 100 | n | n | n
O=C(O)CC(C(=O)O)N1C(=O)/C(=C/c2ccc(-c3nc4ccccc4s3)o2)SC1=S (configuration not stated) | n | n | n | -7.75 | n | n
CCC(C)c1ccc(C(C)NC(=S)NC2CCCCC2)cc1 (configuration not stated) | x | n | 100 | n | n | n
Cc1cc(N2CCN(S(=O)(=O)c3ccc(Cl)cc3)CC2)c2ccccc2n1 | n | n | 100 | n | n | n
CN(CC(=O)NCCc1ccccc1)S(=O)(=O)c1cccs1 | n | n | n | -5.4 | n | n
CCN1CCN(C(=O)C(Cc2ccccc2)NC(=O)c2ccc(Cl)c(S(=O)(=O)N(C)C)c2)CC1 (configuration not stated) | x | n | x | -46 | n | n
COC(=O)c1ccc2c(=O)n(CCN3CCOCC3)c(SCC(=O)C(C)(C)C)nc2c1 | n | n | n | n | n | n
Cc1ccc(N=Cc2ccc[nH]2)c(O)c1 | n | n | n | n | n | n
CCOC(=O)C1=C(O)C(=O)C(C(=O)OCC)C1 (configuration not stated) | x | n | x | n | n | n
CCCC(C(=O)N(C)CC(=O)Nc1ccc(N2CCOCC2)cc1)c1ccccc1 (configuration not stated) | x | n | n | n | n | n
SMILES | TLR4 MyD88 comp | TLR9-MyD88 block | ANO1 block | ANO1 activ | m5-HT2A agonist | NOD2-RIPK2 inh
O=C1C=CC(=O)N1Cc1ccccc1 | x | n | n | n | 17.7 | n
COc1cc(CC(=O)NC2CCCc3ccccc32)cc(OC)c1OC (configuration not stated) | x | n | n | n | n | 92
CC(CC(=O)Nc1ncc([N+](=O)[O-])s1)c1ccccc1 (configuration not stated) | n | n | 100 | n | n | n
O=C(CSc1ccc([N+](=O)[O-])cn1)Nc1ccccc1N1CCOCC1 | x | n | n | n | n | n
O=C(Nc1ccncc1)Nc1cc(Cl)ccc1Cl | x | n | n | n | n | n
Cc1cccc(OCC(=O)Nc2ccc3c(c2)nc(CCN2CCN(c4ccccn4)CC2)n3C)c1 | x | n | 100 | n | n | n
Cc1sc(N(C(=O)CCc2ccccc2)c2ccc(C(=O)O)cc2)nc1-c1ccccc1 | n | n | 25 | n | n | n
O=C(NCC(F)(F)F)c1nn(Cc2ccccc2)c(=O)c2ccccc12 | x | n | n | n | n | n
CN(C)C/C=C/C(=O)Nc1cccc(-c2c[nH]c3ncnc(Oc4ccc(NC(=O)CC(=O)Nc5ccc(F)cc5)cc4F)c23)c1 | x | n | x | n | n | n
O=C(CNCc1ccco1)Nc1ccccc1-n1cccc1 | n | n | n | n | n | n
C[C@H](CO)N1C[C@H](C)[C@@H](CN(C)C(=O)Nc2ccc(C(F)(F)F)cc2)Oc2ccc(NC(=O)NC3CCCCC3)cc2C1=O | x | n | x | x | n | n
Cc1ccc(Cl)cc1N1CCN(C(=O)CCCn2c(=O)c3cccn3c3cccnc32)CC1 | x | n | n | n | n | n
CC(CCc1ccccc1)NCc1cccc2ccccc12 (configuration not stated) | x | n | n | n | n | n
COc1ccc([C@H]2CC(=O)C=C(c3ccc4ccccc4c3)C2)cc1OC | x | n | x | n | n | n
O=C(/C=C/c1ccco1)Nc1ccc2c(c1)OCCO2 | n | n | n | n | n | n
O=[N+]([O-])c1cc2c(cc1C=Nc1ccccc1)OCO2 | n | n | n | n | 15.4 | n
C=C(C)COc1ccc(-c2nc(N)ncc2-c2ccc(OC)cc2)c(O)c1 | n | x | x | x | x | x
CCc1ncc(C)nc1CC | x | n | 100 | n | n | n
CCOc1ccc(NC(=O)CNc2cccc(S(=O)(=O)N3CCCCCC3)c2)cc1OCC | x | n | x | n | n | n
Cc1cccc2nc(-c3cccnc3)c(NCCC(C)C)n12 | n | n | n | n | n | n
CCSc1nsc(NC(=O)Nc2cccc(F)c2)n1 | x | n | 100 | n | n | n
CC(C)=CCc1c(-c2ccc(O)cc2O)oc2c3c(cc(O)c2c1=O)OC(C)(C)C=C3 | x | x | 25 | x | x | x
Nn1cc(-c2ccccc2)nc1SCC(=O)NCC1CCCO1 (configuration not stated) | n | n | n | -20 | n | n
COc1c(CC=C(C)C)cc(C2CC(=O)c3c(O)cc(O)cc3O2)cc1CC=C(C)C (configuration not stated) | x | n | n | n | n | n
